Assay results: the supplement of paper PMC9177965
Values joined by “and” are separate entries in the source; they are usually repeats but may differ in a detail not shown here. Equal entries are not always repeated.

Tested on: HT29 sg-Ctrl (RNF43 wildtype)
Test: cell viability activity relative to DMSO (negative = inhibition); higher = more viable cells (less growth inhibition)
Conditions: 5 µM; 96 h
Experimental: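 Broad Repurposing Library primary screen at a single dose of 5 uM. HT29 sg-Ctrl and HT29 RNF43 G659fs CRISPR-edited isogenic cells were seeded at 2500 cells/well in 384-well plates in duplicate and treated for 96 h. Viability was read by CellTiter-Glo and reported as % activity relative to DMSO, with MG132 as the positive control (negative = growth inhibition).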

| SMILES | cell viability activity |
| --- | --- |
| C[C@]12CC[C@H](O)C[C@H]1CC[C@@H]1[C@@H]2CC[C@]2(C)[C@@H](C3=CC(=O)OC3)CC[C@]12O | -86.7% |
| COc1cccc2c1C(=O)c1c(O)c3c(c(O)c1C2=O)C[C@@](O)(C(=O)CO)C[C@@H]3O[C@H]1C[C@H](N2CCO[C@H](OC)C2)[C@H](O)[C@H](C)O1 | -95.3% |
| CC1CC(C)C(=O)C(C(O)CC2CC(=O)NC(=O)C2)C1 (centres undefined) | -81.2% |
| Clc1cccc(SC2CCNCC2)n1 | -64.7% |
| C/C(=C\c1csc(C)n1)[C@@H]1C[C@@H]2O[C@]2(C)CCC[C@H](C)[C@H](O)[C@@H](C)C(=O)C(C)(C)[C@@H](O)CC(=O)O1 | -72.3% |
| O=C1C=C2C=C[C@@H]3C[C@@]2(O1)[C@H]1CCCCN31 | -6.19% |
| COC(=O)NC(=S)Nc1ccccc1NC(=S)NC(=O)OC | -38.9% |
| CC[C@@H](C(=O)[C@@H](C)[C@@H](O)[C@H](C)[C@@H]1O[C@@H]([C@@H](CC)C(=O)O)CC[C@@H]1C)[C@H]1O[C@]2(C=C[C@@H](O)[C@]3(CC[C@@](C)([C@H]4CC[C@](O)(CC)[C@H](C)O4)O3)O2)[C@H](C)C[C@@H]1C | -71.9% |
| CN(C)C(=S)SSC(=S)N(C)C | -69% |
| O=C1/C(=C/c2ccccc2)C[C@@]2(O)C3Cc4ccc(O)c5c4[C@@]2(CCN3CC2CC2)[C@H]1O5 | -66% |
| CC(=O)O[C@H]1C[C@H](O[C@H]2[C@@H](O)C[C@H](O[C@H]3[C@@H](O)C[C@H](O[C@H]4CC[C@@]5(C)[C@H](CC[C@@H]6[C@@H]5C[C@@H](O)[C@]5(C)[C@@H](C7=CC(=O)OC7)CC[C@]65O)C4)O[C@@H]3C)O[C@@H]2C)O[C@H](C)[C@H]1O[C@@H]1O[C@H](CO)[C@@H](O)[C@H](O)[C@H]1O | -89.1% |
| C[C@@H]1O[C@@H](O[C@H]2C[C@@H](O)[C@]3(CO)[C@H]4[C@H](O)C[C@]5(C)[C@@H](C6=CC(=O)OC6)CC[C@]5(O)[C@@H]4CC[C@]3(O)C2)[C@H](O)[C@H](O)[C@H]1O | -87.7% and -89.1% |
| c1ccc2c(c1)[I+]c1ccccc1-2 | -52.1% |
| C[C@@]1(CO)[C@H](O)CC[C@@]2(C)[C@H]1CC[C@H]1C[C@@H]3C[C@@]12CC[C@]3(O)CO | -34.1% |
